Drawing on ChEMBL document CHEMBL3988442, “University of Dundee, Small-Polar-MMV Screening Library” (2021), this text covers Percent Effect for 51 compounds.

The target in experiment [1] is T1, Aspartate--tRNA(Asp/Asn) ligase (Mycobacterium tuberculosis (strain ATCC 25618 / H37Rv)) (UniProt P9WFW3). Further: in the data most compounds retested in dose-response had high values.
T1 sequence (whole entry): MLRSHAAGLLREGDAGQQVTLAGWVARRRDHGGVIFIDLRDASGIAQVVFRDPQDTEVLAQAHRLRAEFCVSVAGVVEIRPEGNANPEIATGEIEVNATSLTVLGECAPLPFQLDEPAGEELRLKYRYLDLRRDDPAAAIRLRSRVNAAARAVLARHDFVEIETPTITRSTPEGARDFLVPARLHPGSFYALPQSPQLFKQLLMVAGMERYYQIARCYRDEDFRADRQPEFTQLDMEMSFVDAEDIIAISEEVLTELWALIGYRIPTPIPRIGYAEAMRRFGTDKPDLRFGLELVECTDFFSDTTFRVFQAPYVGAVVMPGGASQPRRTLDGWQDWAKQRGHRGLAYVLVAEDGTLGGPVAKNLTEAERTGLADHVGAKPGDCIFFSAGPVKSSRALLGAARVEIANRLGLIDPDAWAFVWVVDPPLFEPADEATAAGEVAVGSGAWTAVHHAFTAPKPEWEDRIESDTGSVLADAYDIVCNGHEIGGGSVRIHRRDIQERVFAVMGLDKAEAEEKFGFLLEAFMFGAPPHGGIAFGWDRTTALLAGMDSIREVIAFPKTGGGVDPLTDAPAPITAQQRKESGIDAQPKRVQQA
The experiment can be described thus: Assay for Asp RNA synthetase-1 from Mycobacterium tuberculosis. Format: functional. Also on record: scale not given: direction of the effect not stated beside the values. The conditions noted are these: 30 µM.

In experiment [2] the target is Shiga toxin 2 (Escherichia coli O157:H7) (UniProt P09385+P09386). The experiment can be described thus: E. coli 0.157:H7 Shiga Toxin SOP - stx2 screening assay. Format: functional. Also on record: scale not given: direction of the effect not stated beside the values. The conditions noted are these: 30 µM.

On to `CCc1nccn1C1CCCN(C(=O)c2ccc3c(c2)OCO3)C1` (configuration not stated), for which the Percent Effect in experiment [1] was -0.182%; in experiment [2], 11.8%.

With `COc1c(C)cnc(CN2CCCCC2Cn2nc(C)nc2C)c1C` (configuration not stated), the Percent Effect in experiment [1] is -2.54%; in experiment [2] it was -21.3%.

As for `Cc1cnn(C2CCCN(C(=O)CCCOc3cccc(F)c3)C2)c1` (configuration not stated), the Percent Effect in experiment [1] is -4.03%; in experiment [2], 11.8%.

For the compound `CC(=O)NC1CCCN(C(=O)NCc2ccc(-c3ccn[nH]3)cc2)C1` (configuration not stated), the figures for the Percent Effect in experiment [1] and in experiment [2] were -1.85% and 1.62%, respectively.

Turning to `COc1cc(NC(=O)Cn2ccc3sc(C)cc3c2=O)cc(OC)c1`, the figures for the Percent Effect in experiment [1] and in experiment [2] were -2.26% and 0.557%, respectively.

For the compound `Cc1ccc(-c2nc(CN3CCOC(c4ccccc4)C3)cs2)o1` (configuration not stated), the Percent Effect in experiment [1] is -0.792%; in experiment [2], 13%.

For the compound `CCOCC1CN(C(=O)c2ccncc2)Cc2nn(C)cc21` (configuration not stated), the Percent Effect in experiment [1] was 4.25%; in experiment [2], -22.5%.

`Cc1nc(CNCc2c(C)nn(C)c2N2CCOCC2)cs1`: the Percent Effect in experiment [1] is -5.61%; in experiment [2], 23.3%.

`O=C(c1cccc(CNS(=O)(=O)c2ccccc2F)c1)N1CCCC1`: the Percent Effect in experiment [1] is 5.13%; in experiment [2] it was 22.1%.

Regarding `Cn1cnc(S(=O)(=O)N2CCN(Cc3ccco3)CC2)c1Cl`, the Percent Effect is -2.54% in experiment [1] and 13.8% in experiment [2].

Regarding `CN(c1ccncn1)C1CC2(CCN(C(=O)c3cccs3)C2)C1` (configuration not stated), the Percent Effect in experiment [1] is -6.21%; in experiment [2], -35.5%.

Consider `OC(COCc1ccccc1F)CN1CCc2c(ncn2C2CC2)C1` (configuration not stated), for which the figures for the Percent Effect in experiment [1] and in experiment [2] were -6.48% and -4.88%, respectively.

In the case of `Cn1ccnc1C(NCc1csc(Br)c1)c1ccccc1` (configuration not stated), the Percent Effect in experiment [1] was -0.175%; in experiment [2] it was -3.96%.

With `Cc1csc(CCCNC(=O)[C@H]2CNC[C@@H](C(=O)N3CCCC3)C2)n1`, the figures for the Percent Effect in experiment [1] and in experiment [2] were -3.08% and -2.63%, respectively.

Consider `COCC1CN(C(=O)c2cccn2C)Cc2nccn2C1` (configuration not stated), for which the Percent Effect in experiment [1] is -0.897%; in experiment [2], -15.6%.

Take `Cc1ccc(-n2nnc(CC(=O)N3CCOCC3)c2C)cc1`: the figures for the Percent Effect in experiment [1] and in experiment [2] were 2.26% and -28%, respectively.

With `COc1ccc(OC)c(NC(=O)NCC(O)c2ccc(F)c(F)c2)c1` (configuration not stated), the results for the Percent Effect in experiment [1] and in experiment [2] were 4.09% and -0.389%, respectively.

Consider `COCc1noc(-c2ccc(N3CCCCC3CO)nc2)n1` (configuration not stated), for which the Percent Effect in experiment [1] was -2.46%; in experiment [2], -5%.

Consider `CNC(=O)C(NC(=O)c1nccn2ccnc12)c1ccc(F)c(F)c1` (configuration not stated), for which the Percent Effect was found to be 0.0141% in experiment [1] and 14.2% in experiment [2].

As for `COc1cccc(COCC(=O)N2CCCC(n3ccnc3C)C2)c1` (configuration not stated), the Percent Effect is -4.19% in experiment [1] and -2.47% in experiment [2].

For `CNS(=O)(=O)c1cccc(C(C)NCc2ccccc2)c1` (configuration not stated), the Percent Effect was -1.42% in experiment [1] and -14.4% in experiment [2].

On to `CC1CCCN(CCNC(=O)c2ccn(-c3ccccc3)n2)C1` (configuration not stated), for which the Percent Effect in experiment [1] is 5.86%; in experiment [2] it was -20.3%.

For the compound `CCN(c1ccc(C(=O)NCCCN2CCCC2)cc1)S(=O)(=O)CC`, the values for the Percent Effect in experiment [1] and in experiment [2] were 2.52% and -46.4%, respectively.

For `Cn1nc2c(cc1=O)CN(Cc1nc(C(C)(C)C)no1)CC2`, the Percent Effect was determined as 50.6% in experiment [1] and 0.187% in experiment [2].

For `O=C1CC[C@H]2[C@H](CCN2C(=O)C2CCCO2)N1CCN1CCCC1` (some centres not stated), the Percent Effect was -1.39% in experiment [1] and 4.3% in experiment [2].

`CNC(=O)[C@@]12CCO[C@@H]1CCN(S(=O)(=O)c1cccnc1)C2`: the values for the Percent Effect in experiment [1] and in experiment [2] were 0.229% and 7.61%, respectively.

For the compound `CN(C)C(=O)[C@@H]1C[C@@H]2CCN(Cc3ccc4c(c3)OCO4)C[C@@H]2O1`, the Percent Effect was -0.869% in experiment [1] and 3.86% in experiment [2].

On to `CNc1oc(-c2cc(S(=O)(=O)N3CCCCCC3)c(C)o2)nc1C#N`, for which the results for the Percent Effect in experiment [1] and in experiment [2] were 2.56% and -18.8%, respectively.

`Cc1cnn(CCNCC(O)COc2c(C)ccc(C)c2C)c1` (configuration not stated): the figures for the Percent Effect in experiment [1] and in experiment [2] were 1.91% and -6.89%, respectively.

With `O=C(NCc1ccccn1)NC1CCOc2ccccc21` (configuration not stated), the Percent Effect in experiment [1] was -6.21%; in experiment [2], -20.3%.

As for `O=C(CCc1cccs1)N1CCC(Nc2cccnn2)CC1`, the Percent Effect is -2.47% in experiment [1] and -26.6% in experiment [2].

As to `Cn1cc(-c2nnn3c2COC(CNCc2nccs2)C3)cn1` (configuration not stated), the values for the Percent Effect in experiment [1] and in experiment [2] were -4.41% and -39.2%, respectively.

Turning to `CNC(=O)c1nc2c(s1)CCN(C(=O)Cc1ccc(OC)cc1)CC2`, the Percent Effect was 0.107% in experiment [1] and -7.44% in experiment [2].

For `COc1cccc2c1OCC(C(=O)N1CCN(S(C)(=O)=O)CC1)C2` (configuration not stated), the results for the Percent Effect in experiment [1] and in experiment [2] were -3.14% and 14.3%, respectively.

For `CCC1CCCCCN1C(=O)c1nnc2ccccc2c1N` (configuration not stated), the Percent Effect in experiment [1] is -3.53%; in experiment [2], -2.87%.

Turning to `Cc1cnn(CC(C)NCc2ccc(-n3cccn3)cc2)c1` (configuration not stated), the Percent Effect was -3.68% in experiment [1] and -40% in experiment [2].

With `CC(=O)N1CCN(Cc2nnc(C(C)(C)C)o2)CC1`, the figures for the Percent Effect in experiment [1] and in experiment [2] were 3.25% and -4.69%, respectively.

As to `CNC(=O)[C@@]12CCC3(CCN(S(C)(=O)=O)CC3)[C@@H]1CN(S(C)(=O)=O)C2`, the Percent Effect is 0.0987% in experiment [1] and -5.23% in experiment [2].

On to `O=C(c1cccc2c1OCO2)N1CCCC1Cn1cccn1` (configuration not stated), for which the Percent Effect was determined as 3.69% in experiment [1] and 29.5% in experiment [2].

In the case of `Cc1ccc(CNC(=O)CCSCc2csc(C)n2)cn1`, the Percent Effect is -3.37% in experiment [1] and -2.37% in experiment [2].

Take `COC(=O)c1cccn1C1CCN(C(=O)c2cn[nH]c2C)CC1`: the Percent Effect in experiment [1] was -3.31%; in experiment [2], -8.31%.

With `COc1cc(CNC(=O)c2c(C)noc2C(C)C)ccn1`, the Percent Effect in experiment [1] is -1.27%; in experiment [2], -44%.

In the case of `CC(C)CCOCCNC(=O)Nc1cc(C(F)(F)F)c[nH]c1=O`, the figures for the Percent Effect in experiment [1] and in experiment [2] were 1.4% and 5.72%, respectively.

As for `O=C(NCCOc1ccc2c(c1)CCC2)N1CCS(=O)(=O)CC1`, the Percent Effect in experiment [1] is -1.48%; in experiment [2], -52.5%.

Consider `CC(C)(C)n1ncc2c1CCCC2NCc1cccc2c1OCO2` (configuration not stated), for which the Percent Effect was -0.568% in experiment [1] and -1.18% in experiment [2].

For `CC(=O)NC(C)c1ccc(OCC2CC2)c(F)c1` (configuration not stated), the Percent Effect worked out at 0.15% in experiment [1] and 4.12% in experiment [2].

As to `CCNC(=O)N(C)Cc1ccc(SC)c(OC)c1`, the Percent Effect in experiment [1] is 4.58%; in experiment [2], 0.0534%.

For the compound `O=C1[C@H]2CN(Cc3nccs3)C[C@H]2CN1c1ccsc1`, the Percent Effect in experiment [1] is 5%; in experiment [2], 1.38%.

For `CC(NC(=O)c1cccs1)C(=O)NCc1ccccc1CN1CCCC1` (configuration not stated), the figures for the Percent Effect in experiment [1] and in experiment [2] were -4.19% and -31.6%, respectively.

Consider `CCOc1cccc2c1OCC(C(=O)NS(=O)(=O)c1ccc(C)s1)=C2`, for which the figures for the Percent Effect in experiment [1] and in experiment [2] were 4.55% and 2.64%, respectively.

Consider `CC1c2ncc(COc3cccnc3)n2CCN1C(=O)C1=CCCC1` (configuration not stated), for which the values for the Percent Effect in experiment [1] and in experiment [2] were -4.09% and -30.8%, respectively.
